Here are results for 20 molecules from PubChem BioAssay AID504577 (NMMLSC, 2011).

SMILES strings stand for the structures. The whole screen tested about 350,000 compounds, of which about 1,300 (0.37%) were called active. Many of the other results were omitted from the sample, so actives are more common in it than they were. Values without a mark were called inactive. Cut-off read from the data, not from the text of the source: active = response mostly above about 7.3% (no sharp cut-off); inactive = mostly below about 5.4%.

This assay can be described thus: yeast vacuolar ATPase proton transport modulators – pHLuorin cytosolic pH fluorescence, primary screen (AID 504577). Conditions: S. cerevisiae, at 10 µM, hits give high values.
For `COc1ccc(Br)cc1CNCCc1cccc(Cl)c1`, the response is 1.48%.
In the case of `COc1cccc(N2C(=O)NC(=O)/C(=C\c3ccc([N+](=O)[O-])s3)C2=O)c1` it was 125% (active); in that of `CCN(CC)C(=O)c1ccc(NC(=O)c2sccc2-c2ccccc2)cc1`, -3.45%.
On to `Cc1nc2nc(C)c(CCC(=O)N3CCC4(CC3)OCCO4)c(C)n2n1`, for which the response was -4.03%.
In the case of `Cc1ccccc1N1C(=O)NC(=O)/C(=C\c2cc(C)n(C)c2C)C1=O` it was 13.8% (active); in that of `CCOC(=O)C(O)(c1ccc(N=Cc2ccccc2O)c(C)c1)C(F)(F)F` (stereo not given), -2.77%; in that of `CC(=O)Nc1ccc(C(=O)C(Cc2ccccc2)N(C)C)cc1` (stereo not given), 8.72% (active).
In the case of `Cc1ccc(-n2c(C)cc(/C=C3\C(=O)NC(=O)N(C)C3=O)c2C)cc1C` it was -0.72%.
`CCCC(C)n1[nH]c(=O)c2c1NC(=O)CSC2c1ccc(OC)c(OC)c1` (stereo not given): the response is 1.43%.
With `CNC(=O)N(C)c1nnc(C(C)(C)C)s1` the figure was 2.46%; with `COc1ccc(N2C(=O)/C(=C/c3ccco3)C(=O)NC2=S)cc1`, 8.65%; with `CN1CCC[C@@H]1CCO[C@](C)(c1ccccc1)c1ccc(Cl)cc1`, -5.35%.
With `O=C1NC(=O)N(c2ccc(F)cc2)C(=O)/C1=C/c1ccc2c(c1)CCCN2Cc1ccccc1` the figure was 1.07%; with `O=C1NC(=O)N(c2ccccc2)C(=O)/C1=C/c1ccc([N+](=O)[O-])s1`, 102% (active); with `N=c1ccccn1Cc1ccccc1`, -1.95%.
`O=c1[nH]c(CN2CC=C(c3ccccc3)CC2)nc2scc(-c3cccs3)c12`: the response was -2.27%.
In the case of `O=C(COC(=O)Cc1ccccc1)Nc1ccc(F)cc1` it was -1.24%.
`CC12CCC(O)CC1CCC1C2CCC2(C)C(C(=O)CC(O)C(F)(F)F)CCC12` (stereo not given): the response is 5.09%.
In the case of `CC(=O)N(C1=NCCCS1)c1ccccc1F` it was 0.19%; in that of `Cc1c(C(=O)O)cccc1-n1c(C)cc(/C=C2\C(=O)NC(=O)N(c3ccc4c(c3)OCO4)C2=O)c1C`, -0.49%.
